Key:
Assay in all cases: relative growth (AUC of 72 h growth curve relative to DMSO control, dAUC) (ratio); higher = more growth (less inhibition), active = hit call of the paper
Details in all cases: 20 µM;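 active = growth AUC significantly below the DMSO wells by Dunnett test; inactive = the rest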
[1] = system: Aeromonas 1 (Aeromonas sp. AE235)
Method in brief: (§1)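 Whole sediment communities and bacterial isolates from Icelandic stream sediments and Silwood Park soil were brought to carrying capacity in Luria–Bertani medium. They were then diluted 1:100 into 96-well plates with each chemical at 20 µM in 1% DMSO, and A600 was recorded every hour for 72 h. The area under each growth curve, integrated by spline, was averaged across three biological replicates. This figure, divided by the mean of the DMSO controls, gives relative growth (dAUC).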

[2] = system: Aeromonas 2 (Aeromonas sobria)
Method in brief: as §1

[3] = system: Aeromonas 3 (Aeromonas popoffii)
Method in brief: as §1

[4] = system: Argrobacterium 1 (Agrobacterium sp.)
Method in brief: as §1

[5] = system: Arthrobacter 1 (Arthrobacter humicola)
Method in brief: as §1

[6] = system: Arthrobacter 2 (Arthrobacter humicola)
Method in brief: as §1

[7] = system: Arthrobacter 3 (Arthrobacter sp.)
Method in brief: as §1

Community 4 = system: Community 4
Method in brief: as §1

Community 6 = system: Community 6
Method in brief: as §1

Community 7 = system: Community 7
Method in brief: as §1

Community 8 = system: Community 8
Method in brief: as §1

Community 9 = system: Community 9
Method in brief: as §1

[8] = system: Flavobacterium 1 (Flavobacterium glaciei)
Method in brief: as §1

[9] = system: Flavobacterium 2 (Flavobacterium succinicans)
Method in brief: as §1

[10] = system: Hymenobacter 1 (Hymenobacter glaciei)
Method in brief: as §1

[11] = system: Microbacterium 1 (Microbacterium arborescens)
Method in brief: as §1

[12] = system: Neobacillus 1 (Neobacillus soli)
Method in brief: as §1

[13] = system: Oryzobacter 1 (Oryzobacter terrae)
Method in brief: as §1

[14] = system: Paenibacillus 1 (Paenibacillus castaneae)
Method in brief: as §1

Measured: relative growth

O=[N+]([O-])/N=C1\NCCN1Cc1ccc(Cl)nc1
inactive: [1] 0.99 | [2] 0.99 | [3] 0.999 | [4] 0.959 | [5] 0.949 | [6] 1.06 | [7] 0.929 | Community 4 1.11 | Community 6 1.11 | Community 7 1.11 | Community 8 1.05 | Community 9 1.07 | [8] 0.997 | [9] 1.07 | [10] 1.14 | [11] 1 | [12] 1.06 | [13] 0.944 | [14] 1.15

CCc1cccc(C)c1N(C(=O)CCl)[C@@H](C)COC
inactive: [1] 1.01 | [2] 0.962 | [3] 0.992 | [4] 1 | [5] 1.08 | [6] 0.89 | [7] 1.02 | Community 4 1.01 | Community 6 0.968 | Community 7 1.12 | Community 8 1.05 | Community 9 0.948 | [8] 0.984 | [9] 0.967 | [10] 1.04 | [11] 1.04 | [12] 0.981 | [13] 1.06 | [14] 0.974

Cc1cc(C(F)(C(F)(F)F)C(F)(F)F)ccc1NC(=O)c1cccc(I)c1C(=O)NC(C)(C)CS(C)(=O)=O
1.41: [3]
inactive: [1] 0.939 | [2] 0.974 | [5] 0.792 | [6] 1.02 | [7] 0.822 | Community 4 0.805 | Community 6 0.894 | Community 7 1.15 | Community 8 1.07 | Community 9 0.75 | [8] 0.818 | [9] 1.2 | [10] 0.857 | [11] 0.925 | [12] 1.09 | [13] 0.97 | [14] 1.02
active: [4] 0.695

O=C(Nc1ccc(F)cc1F)c1cccnc1Oc1cccc(C(F)(F)F)c1
inactive: [1] 1.03 | [2] 0.98 | [3] 1.01 | [4] 1.02 | [5] 1.06 | [6] 1 | [7] 1.07 | Community 4 1.08 | Community 6 0.987 | Community 7 1.04 | Community 8 0.97 | Community 9 1.11 | [8] 1.09 | [9] 1.03 | [10] 1.05 | [11] 0.997 | [12] 1.06 | [13] 1.03 | [14] 0.937

COCC(=O)N(c1c(C)cccc1C)[C@H](C)C(=O)OC
inactive: [1] 0.971 | [2] 1.01 | [3] 1.02 | [4] 1 | [5] 0.981 | [6] 1.03 | [7] 1.04 | Community 4 1.21 | Community 6 1.08 | Community 7 0.993 | Community 8 1.06 | Community 9 1.1 | [8] 1.05 | [9] 1.02 | [10] 1.08 | [11] 1.03 | [12] 1.01 | [13] 0.955 | [14] 1.05

CCOC(=O)CC(SP(=S)(OC)OC)C(=O)OCC (stereo not drawn)
inactive: [1] 1.06 | [2] 0.992 | [3] 1.02 | [4] 1.01 | [5] 1.22 | [6] 1.05 | [7] 0.98 | Community 4 1.15 | Community 6 1.09 | Community 7 1.04 | Community 8 0.99 | Community 9 1.14 | [8] 1.02 | [9] 1.02 | [10] 1.02 | [11] 1 | [12] 1.06 | [13] 1.1 | [14] 1.02

CC1(C)CON(Cc2ccccc2Cl)C1=O
inactive: [1] 0.978 | [2] 0.966 | [3] 1.01 | [4] 1 | [5] 0.963 | [6] 0.879 | [7] 1.08 | Community 4 0.973 | Community 6 0.946 | Community 7 1.08 | Community 8 1.04 | Community 9 1.02 | [8] 1.02 | [9] 0.941 | [10] 0.974 | [11] 1 | [12] 0.965 | [13] 1.13 | [14] 0.973

CCc1cnc(C2=NC(C)(C(C)C)C(=O)N2)c(C(=O)O)c1 (stereo not drawn)
inactive: [1] 0.969 | [2] 0.981 | [3] 1 | [4] 0.95 | [5] 0.895 | [6] 0.959 | [7] 0.932 | Community 4 1.03 | Community 6 1.04 | Community 7 1.05 | Community 8 1.03 | Community 9 0.98 | [8] 0.988 | [9] 1.03 | [10] 1.09 | [11] 1.04 | [12] 1.01 | [13] 0.96 | [14] 1.02

CC1(C)C(C=C(Cl)Cl)C1C(=O)OC(C#N)c1ccc(F)c(Oc2ccccc2)c1 (stereo not drawn)
inactive: [1] 0.997 | [2] 1 | [3] 1.07 | [4] 1.03 | [5] 1.19 | [6] 0.879 | [7] 0.946 | Community 4 0.954 | Community 6 0.928 | Community 7 0.868 | Community 8 1.06 | Community 9 0.995 | [8] 1.02 | [9] 0.998 | [10] 1.03 | [11] 1.04 | [12] 0.981 | [13] 1.14 | [14] 0.826

CCSC(C)CC1CC(=O)C(/C(CC)=N/OC/C=C/Cl)=C(O)C1 (mixture of isomers)
inactive: [1] 0.981 | [2] 0.969 | [3] 0.986 | [4] 1.01 | [5] 0.93 | [6] 0.987 | [7] 0.986 | Community 4 1.09 | Community 6 1.01 | Community 7 1.02 | Community 8 1 | Community 9 1.12 | [8] 1 | [9] 0.981 | [10] 0.951 | [11] 1.03 | [12] 1.05 | [13] 1.03 | [14] 0.995

CC1(C)C(C=C(Cl)Cl)C1C(=O)OCc1cccc(Oc2ccccc2)c1 (stereo not drawn)
inactive: [1] 1.03 | [2] 0.961 | [3] 0.99 | [4] 1.04 | [5] 1.12 | [6] 0.851 | [7] 0.987 | Community 4 0.922 | Community 6 0.94 | Community 7 1.08 | Community 8 0.975 | Community 9 0.932 | [8] 0.977 | [9] 0.958 | [10] 0.989 | [11] 0.987 | [12] 1.05 | [13] 1.14 | [14] 0.894

CC(C1CC1)C(O)(Cn1cncn1)c1ccc(Cl)cc1 (stereo not drawn)
inactive: [1] 0.97 | [2] 0.942 | [3] 0.964 | [4] 1.09 | [5] 0.89 | [6] 0.961 | [7] 0.944 | Community 4 1.01 | Community 6 1.02 | Community 7 1.02 | Community 8 1.04 | Community 9 0.989 | [8] 0.999 | [9] 0.955 | [10] 1.03 | [11] 0.987 | [12] 0.985 | [13] 0.982 | [14] 0.959
